{
  "source": "PubChem BioAssay AID743360",
  "about": "(Molecular Libraries Program, Specialized Chemistry Center, …, 2014)",
  "note": "“And” between values parts separate entries of the source, which are not always exact repeats. Equal values may be shown once. A number with no mark means an inactive call. The source made the active and inactive calls.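 How the source made its calls: active means calcium retention capacity relative to untreated control above about 1.1 ratio (limit read from the data); inactive means the rest.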",
  "data": [
    {"test": "mtPTP inhibition via calcium retention, dose response, biochemical, dry powder samples, uHTS hits, Calcium Green-5N (AID 743360)", "settings": "isolated mitochondria, Ca retention capacity", "values": [
      {"smiles": "O=C(Nc1ccc(CN2CCCCC2)cc1)c1cc(Cl)cc(OCc2ccccc2)c1", "CRC/CRC0 ratio at 12.5 uM (higher = more inhibition)": "22.7 (active)"},
      {"smiles": "COc1ccc(Cl)cc1C(=O)Nc1ccc(CN2CCOCC2)cc1", "CRC/CRC0 ratio at 12.5 uM (higher = more inhibition)": "1.2 (active)"},
      {"smiles": "O=C(Nc1ccc(F)cc1F)c1cc(-c2ccccc2)on1", "CRC/CRC0 ratio at 12.5 uM (higher = more inhibition)": "> 1"},
      {"smiles": "Cc1ccc(-c2cc(C(=O)Nc3cccc(Cl)c3)no2)cc1", "CRC/CRC0 ratio at 12.5 uM (higher = more inhibition)": "> 1"},
      {"smiles": "COc1ccc(Cl)cc1S(=O)(=O)Nc1ccc(CN2CCCCC2)cc1", "CRC/CRC0 ratio at 12.5 uM (higher = more inhibition)": 1.05},
      {"smiles": "COc1ccc(Cl)c(C(=O)Nc2ccc(CN3CCN(C)CC3)cc2)c1", "CRC/CRC0 ratio at 12.5 uM (higher = more inhibition)": "> 1"},
      {"smiles": "CN1CCN(c2ccc(NS(=O)(=O)c3cc(Cl)cc(Cl)c3)cc2)CC1", "CRC/CRC0 ratio at 12.5 uM (higher = more inhibition)": "1.11 (active)"},
      {"smiles": "COc1ccc(Cl)cc1C(=O)Nc1cccc(CN2CCNCC2)c1", "CRC/CRC0 ratio at 12.5 uM (higher = more inhibition)": "1.52 (active)"},
      {"smiles": "CC1(C)CCN(CCCC(=O)c2ccc(Br)cc2)CC1", "CRC/CRC0 ratio at 12.5 uM (higher = more inhibition)": "1.1 (active)"},
      {"smiles": "C[C@@H]1CCC[C@H](C)N1CCCC(=O)c1ccc(Br)cc1", "CRC/CRC0 ratio at 12.5 uM (higher = more inhibition)": 1.01},
      {"smiles": "CN1CCN(CCc2ccc(NS(=O)(=O)c3cc(Cl)cc(Cl)c3)cc2)CC1", "CRC/CRC0 ratio at 12.5 uM (higher = more inhibition)": 1.09},
      {"smiles": "Cc1cc(NC(=O)c2ccc(-n3cnnc3)cc2)no1", "CRC/CRC0 ratio at 12.5 uM (higher = more inhibition)": "> 1"},
      {"smiles": "COc1ccc(Cl)c(C(=O)Nc2cccc(CN3CCN(C(=O)OC(C)(C)C)CC3)c2)c1", "CRC/CRC0 ratio at 12.5 uM (higher = more inhibition)": 1.04},
      {"smiles": "Cc1ccc(NC(=O)c2cc(-c3cccc(O)c3)on2)cc1Cl", "CRC/CRC0 ratio at 12.5 uM (higher = more inhibition)": "2.58 (active)"},
      {"smiles": "Cc1c(Cl)cccc1NC(=O)c1cc(-c2cccc(O)c2)on1", "CRC/CRC0 ratio at 12.5 uM (higher = more inhibition)": "6 (active)"},
      {"smiles": "COc1ccc(Cl)cc1C(=O)Nc1ccc(N(C)C)cc1", "CRC/CRC0 ratio at 12.5 uM (higher = more inhibition)": "1.18 (active)"},
      {"smiles": "O=C(Nc1ccc(OCc2ccccc2)c(Cl)c1)c1cc(-c2cccc(O)c2)on1", "CRC/CRC0 ratio at 12.5 uM (higher = more inhibition)": "> 1"},
      {"smiles": "Cc1ccc(Cl)cc1NC(=O)c1cc(-c2cccc(O)c2)on1", "CRC/CRC0 ratio at 12.5 uM (higher = more inhibition)": "9.18 (active)"},
      {"smiles": "COc1ccc(Cl)c(C(=O)Nc2ccc(CN3CCOCC3)cc2)c1", "CRC/CRC0 ratio at 12.5 uM (higher = more inhibition)": 1.03},
      {"smiles": "COc1ccc(Cl)c(C(=O)Nc2ccc(CN3CCCCC3)cc2)c1", "CRC/CRC0 ratio at 12.5 uM (higher = more inhibition)": "> 1"},
      {"smiles": "COc1ccc(Cl)cc1S(=O)(=O)Nc1ccc(CN2CCN(C)CC2)cc1", "CRC/CRC0 ratio at 12.5 uM (higher = more inhibition)": 1.03},
      {"smiles": "CC(C)C1CCN(CCCC(=O)c2ccc(Br)cc2)CC1", "CRC/CRC0 ratio at 12.5 uM (higher = more inhibition)": "1.16 (active)"},
      {"smiles": "COc1ccc(Cl)cc1C(=O)Nc1ccc(CCN2CCN(C)CC2)cc1", "CRC/CRC0 ratio at 12.5 uM (higher = more inhibition)": "1.37 (active)"},
      {"smiles": "COc1ccc(Cl)cc1C(=O)Nc1ccc(CN2CCCCC2)cc1", "CRC/CRC0 ratio at 12.5 uM (higher = more inhibition)": "1.8 (active)"},
      {"smiles": "CN1CCN(Cc2ccc(NS(=O)(=O)c3cccc(Cl)c3)cc2)CC1", "CRC/CRC0 ratio at 12.5 uM (higher = more inhibition)": 1.01},
      {"smiles": "COc1ccc(Cl)c(C(=O)Nc2ccc(CCN3CCOCC3)cc2)c1", "CRC/CRC0 ratio at 12.5 uM (higher = more inhibition)": "> 1"},
      {"smiles": "COc1ccc(Cl)c(C(=O)Nc2ccc(CN3CCN(C(=O)OC(C)(C)C)CC3)cc2)c1", "CRC/CRC0 ratio at 12.5 uM (higher = more inhibition)": "1.37 (active)"},
      {"smiles": "CN1CCN(c2ccc(Cl)cc2NC(=O)/C=C/c2cccc(F)c2)CC1", "CRC/CRC0 ratio at 12.5 uM (higher = more inhibition)": "1.53 (active)"},
      {"smiles": "O=C(Nc1ccc(Br)cc1)c1cc(C2CC2)on1", "CRC/CRC0 ratio at 12.5 uM (higher = more inhibition)": 1.06},
      {"smiles": "O=C(Nc1cccc(Cl)c1)c1cc(-c2cccc(O)c2)on1", "CRC/CRC0 ratio at 12.5 uM (higher = more inhibition)": "5.47 (active) and 7.74 (active)"},
      {"smiles": "COc1ccc(Cl)cc1C(=O)Nc1ccc(CN2CCNCC2)cc1", "CRC/CRC0 ratio at 12.5 uM (higher = more inhibition)": "1.65 (active)"},
      {"smiles": "COc1ccc(NC(=O)c2cc(Cl)cc(Cl)c2OC)cc1", "CRC/CRC0 ratio at 12.5 uM (higher = more inhibition)": "> 1"},
      {"smiles": "O=C(Nc1cccc(Cl)c1)c1cc(-c2ccc(Cl)cc2)on1", "CRC/CRC0 ratio at 12.5 uM (higher = more inhibition)": "> 1"},
      {"smiles": "O=C(Nc1ccc(N2CCCCC2)cc1)c1cccc(OCc2ccccc2)c1", "CRC/CRC0 ratio at 12.5 uM (higher = more inhibition)": 1.01}
    ]}
  ]
}
